Source: PubChem BioAssay (Tox21)
Several values for one entry are separate records, joined by “and”; a condition that tells them apart may be missing. Equal entries are not always repeated. Inconclusive results are not listed. Where a structure was tested more than once in an assay, its records may differ in their call. Activity calls are given as the source filed them. Calls come from the whole dose curve; as a rule, active = well fitted curve in the direction sought with a large enough effect in the repeat runs; inconclusive = weak or mixed curves; inactive = no such curve, though single readings can be large; an effect the other way counts as inactive or inconclusive.

Experiments:
[1] = A CellTox Green Cytotoxicity Assay to monitor cytotoxicity in HEK293 cells - 40 hour (AID 1224871); note: nearly all actives have a fitted effect of over 45% in size
Outline: (§1)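 Cytotoxicity was tracked continuously in HEK293 cells by a DNA-binding dye excluded from viable cells. Compounds were transferred in DMSO 5 h after seeding; fluorescence was recorded at intervals up to 40 h.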

[2] = qHTS RealTime-Glo MT Cell Viability Assay in HEK293 cells - 16 hour (AID 1224872); note: nearly all actives have a fitted effect of over 50% in size; note: potency is the fitted concentration of half-maximal effect; for activity change, negative = cytotoxicity: top concentration of the series differs between compounds
Outline: (§2)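 Nonlytic real-time viability readout: viable cells convert prosubstrate to NanoLuc substrate, giving luminescence proportional to live cell number. HEK293, 600 cells/well, compound added after 5 h, continuous culture at 37 C.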

[3] = qHTS RealTime-Glo MT Cell Viability Assay in HepG2 cells - 8 hour (AID 1224873); note: nearly all actives have a fitted effect of over 55% in size
Outline: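 Real-time viability: cells seeded at 600 per well together with NanoLuc and cell-permeant prosubstrate, compounds added after 5 h incubation. Luminescence tracked at 0, 8, 16, 24, 32 and 40 h of exposure.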

[4] = qHTS RealTime-Glo MT Cell Viability Assay in HEK293 cells - 40 hour (AID 1224874); details: RealTime-Glo luminescence; max response: stronger effect = lower value; note: nearly all actives have a fitted effect of over 50% in size; note: potency is the fitted concentration of half-maximal effect
Outline: (§3)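 Nonlytic bioluminescent viability monitoring. HEK293 at 600 cells/well with reagent; 5 h settle; compound transfer by pintool; plates held at 37 C and read at set time points.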

[5] = A CellTox Green Cytotoxicity Assay to monitor cytotoxicity in HEK293 cells - 24 hour (AID 1224875); note: series mostly up to about 77 µM; nearly all actives have a fitted effect of over 45% in size
Outline: as §1

[6] = A CellTox Green Cytotoxicity Assay to monitor cytotoxicity in HepG2 cells - 16 hour (AID 1224876); note: nearly all actives have a fitted effect of over 45% in size; note: potency is the fitted concentration of half-maximal effect
Outline: (§4)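 Real-time, homogeneous cytotoxicity readout: dead-cell DNA staining by CellTox Green in HepG2 monolayers, fluorescence measured at timed intervals up to 40 h of continuous compound exposure.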

[7] = qHTS RealTime-Glo MT Cell Viability Assay in HepG2 cells - 32 hour (AID 1224877); note: nearly all actives have a fitted effect of over 55% in size
Outline: (§5)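 Luminescence read-out: viable HepG2 cells reduce a prosubstrate to a NanoLuc substrate, giving a signal proportional to live cell number. Reads taken at 0, 8, 16, 24, 32 and 40 h of compound exposure at 37 C.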

[8] = A CellTox Green Cytotoxicity Assay to monitor cytotoxicity in HepG2 cells - 24 hour (AID 1224878); note: nearly all actives have a fitted effect of over 45% in size
Outline: as §4

[9] = A CellTox Green Cytotoxicity Assay to monitor cytotoxicity in HepG2 cells - 40 hour (AID 1224879); note: nearly all actives have a fitted effect of over 40% in size
Outline: as §4

[10] = qHTS RealTime-Glo MT Cell Viability Assay in HEK293 cells - 0 hour (AID 1224880)
Outline: as §3

[11] = A CellTox Green Cytotoxicity Assay to monitor cytotoxicity in HepG2 cells - 0 hour (AID 1224882); note: nearly all actives have a fitted effect of over 35% in size
Outline: as §4

[12] = A CellTox Green Cytotoxicity Assay to monitor cytotoxicity in HepG2 cells - 32 hour (AID 1224883); note: nearly all actives have a fitted effect of over 50% in size
Outline: as §4

[13] = A CellTox Green Cytotoxicity Assay to monitor cytotoxicity in HEK293 cells - 8 hour (AID 1224884); note: nearly all actives have a fitted effect of over 35% in size
Outline: as §1

[14] = qHTS RealTime-Glo MT Cell Viability Assay in HepG2 cells - 16 hour (AID 1224885); note: nearly all actives have a fitted effect of over 50% in size
Outline: as §5

[15] = qHTS RealTime-Glo MT Cell Viability Assay in HEK293 cells - 24 hour (AID 1224886); note: nearly all actives have a fitted effect of over 50% in size; note: potency is the fitted concentration of half-maximal effect; for activity change, negative = cytotoxicity: top concentration of the series differs between compounds
Outline: as §2

[16] = qHTS RealTime-Glo MT Cell Viability Assay in HEK293 cells - 8 hour (AID 1224887)
Outline: as §3

[17] = A CellTox Green Cytotoxicity Assay to monitor cytotoxicity in HEK293 cells - 16 hour (AID 1224888); note: nearly all actives have a fitted effect of over 35% in size
Outline: as §1

[18] = qHTS RealTime-Glo MT Cell Viability Assay in HepG2 cells - 0 hour (AID 1224889); note: nearly all actives have a fitted effect of over 50% in size
Outline: as §5

[19] = A CellTox Green Cytotoxicity Assay to monitor cytotoxicity in HepG2 cells - 8 hour (AID 1224890); note: nearly all actives have a fitted effect of over 45% in size; note: potency is the fitted concentration of half-maximal effect
Outline: as §4

[20] = A CellTox Green Cytotoxicity Assay to monitor cytotoxicity in HEK293 cells - 32 hour (AID 1224881); note: nearly all actives have a fitted effect of over 40% in size
Outline: as §1
% is set by controls: 0 for no effect and ±100 for the full control effect.

c1cnc2cc3c(cc2n1)C1CNCC3C1
inactive: Potency [1] | Potency [2] | Potency [3] | max response [4] 11% | Potency [5] | Potency [6] | Potency [7] | Potency [8] | Potency [9] | Potency [10] | Potency [11] | Potency [12] | Potency [13] | Potency [14] | Potency [15] | Potency [16] | Potency [17] | Potency [18] | Potency [19]

COc1nc(C)nc(Cl)c1NC1=NCCN1
inactive: Potency [1] | Potency [2] | Potency [3] | max response [4] 2.57% | Potency [5] | Potency [6] | Potency [7] | Potency [8] | Potency [9] | Potency [10] | Potency [20] | Potency [11] | Potency [12] | Potency [13] | Potency [15] | Potency [16] | Potency [17] | Potency [19]

Cc1cccc2n[nH]nc12
inactive and 43.6 µM (active): Potency [19]
inactive: Potency [1] | Potency [2] | Potency [3] | max response [4] -0.386% | Potency [5] | Potency [7] | Potency [9] | Potency [10] | Potency [20] | Potency [11] | Potency [12] | Potency [13] | Potency [14] | Potency [15] | Potency [16] | Potency [17] | Potency [18]
inactive and 38.9 µM (active): Potency [6]

Cc1ccnc2c1NC(=O)c1cccnc1N2C1CC1
inactive: Potency [1] | Potency [2] | Potency [3] | max response [4] -13.4% and -3.25% | Potency [5] | Potency [6] | Potency [7] | Potency [9] | Potency [10] | Potency [20] | Potency [11] | Potency [12] | Potency [13] | Potency [14] | Potency [15] | Potency [16] | Potency [17] | Potency [18] | Potency [19]

OCCN1CCNCC1
active: Potency [2] 15.8 µM | Potency [4] 7.9 µM | Potency [15] 7.9 µM
inactive: Potency [1] | Potency [3] | Potency [5] | Potency [6] | Potency [7] | Potency [9] | Potency [10] | Potency [20] | Potency [11] | Potency [12] | Potency [13] | Potency [16] | Potency [17] | Potency [18] | Potency [19]

CC(=O)OCCOCCOCCOC(C)=O
inactive: Potency [1] | Potency [2] | Potency [3] | max response [4] 7.9% and 19.2% | Potency [5] | Potency [6] | Potency [7] | Potency [8] | Potency [9] | Potency [10] | Potency [11] | Potency [12] | Potency [13] | Potency [14] | Potency [15] | Potency [16] | Potency [17] | Potency [18] | Potency [19]

CCCCCCCCCCCCCCCCCl
inactive: cytotoxicity increase [1] 10.8% [at 15.8 µM] | activity change, negative = cytotoxicity [2] 1.99% [at 15.8 µM] | viability change, negative = cytotoxic [3] 0.131% [at 15.8 µM] | max response [4] 0.0293% | activity change [5] 8.22% [at 15.8 µM, stronger effect = higher value] | cytotoxicity increase [6] 3.3% [at 15.8 µM] | activity change, negative = cytotoxic [7] 6.67% [at 15.8 µM] | cytotoxicity [8] 2.62% [at 15.8 µM] | cytotoxicity increase [9] 1.26% [at 15.8 µM] | activity change, negative = cytotoxicity [10] 2.19% [at 15.8 µM] | cytotoxicity [11] 7.68% [at 15.8 µM] | cytotoxicity increase [12] 1.23% [at 15.8 µM] | cytotoxicity increase [13] 2.79% [at 15.8 µM] | activity change, negative = cytotoxicity [15] 0.956% [at 15.8 µM] | activity change, negative = cytotoxicity [16] 1.34% [at 15.8 µM] | activity change [17] 5.27% [at 15.8 µM, stronger effect = higher value] | activity change, negative = cytotoxicity [18] -0.916% [at 15.8 µM] | cytotoxicity increase [19] 3.53% [at 15.8 µM]

C1COC(NC(C2CC2)C2CC2)=N1
inactive: Potency [1] | Potency [2] | Potency [3] | max response [4] 5.02% | Potency [5] | Potency [6] | Potency [7] | Potency [9] | Potency [10] | Potency [20] | Potency [11] | Potency [12] | Potency [13] | Potency [14] | Potency [15] | Potency [16] | Potency [17] | Potency [18] | Potency [19]

CC(C)(O)CCC(C)(C)O
inactive: Potency [1] | Potency [2] | Potency [3] | max response [4] -3.66% | Potency [5] | Potency [6] | Potency [7] | Potency [9] | Potency [10] | Potency [20] | Potency [11] | Potency [12] | Potency [13] | Potency [14] | Potency [15] | Potency [16] | Potency [17] | Potency [18] | Potency [19]

CCOc1ccc2c(c1)C(C)=CC(C)(C)N2
inactive: Potency [1] | Potency [2] | Potency [3] | max response [4] -10.3% and 3.02% | Potency [5] | Potency [6] | Potency [7] | Potency [9] | Potency [10] | Potency [20] | Potency [11] | Potency [12] | Potency [13] | Potency [14] | Potency [15] | Potency [16] | Potency [17] | Potency [18] | Potency [19]

O=Cc1ccc(Cl)cc1
inactive: Potency [1] | Potency [2] | Potency [3] | max response [4] -1.8% | Potency [5] | Potency [6] | Potency [7] | Potency [9] | Potency [10] | Potency [20] | Potency [11] | Potency [12] | Potency [13] | Potency [14] | Potency [15] | Potency [16] | Potency [17] | Potency [18] | Potency [19]
